Our source for the Potency and max response values is PubChem BioAssay (Tox21).

Molecules are shown by their SMILES. Where “and” joins values, the source holds several entries; their conditions need not be identical. Equal entries are not always repeated. Inconclusive results are not listed. Some compounds were tested as several samples or in several runs, with calls that do not always agree. Calls of active or inactive are those of the source. Calls come from the whole dose curve; as a rule, active = well fitted curve in the direction sought with a large enough effect in the repeat runs; inconclusive = weak or mixed curves; inactive = no such curve, though single readings can be large; an effect the other way counts as inactive or inconclusive.

Test [1] in a line: qHTS RealTime-Glo MT Cell Viability Assay in HEK293 cells - 16 hour (AID 1224872). Note: nearly all actives have a fitted effect of over 50% in size. Note: potency is the fitted concentration of half-maximal effect. A digest of the protocol:
(§1)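 Homogeneous bioluminescent viability format in HEK293 cells (600 cells/well). Following 5 h at 37 C/5% CO2, 23 nL compound was pintooled; the signal was measured repeatedly during 40 h incubation.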

Test [2] can be described thus: qHTS RealTime-Glo MT Cell Viability Assay in HepG2 cells - 8 hour (AID 1224873). Note: nearly all actives have a fitted effect of over 55% in size. Note: potency is the fitted concentration of half-maximal effect. The gist of the method: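 HepG2 cells mixed with RealTime-Glo MT reagents (NanoLuc plus cell-permeant prosubstrate) were seeded at 600 cells/well, incubated 5 h at 37 C/5% CO2, then pinned with compounds in DMSO; nonlytic luminescence tracked viability during 40 h treatment.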
Test [3] in a line: qHTS RealTime-Glo MT Cell Viability Assay in HEK293 cells - 40 hour (AID 1224874). Note: nearly all actives have a fitted effect of over 50% in size. Note: potency is the fitted concentration of half-maximal effect. As to conditions: RealTime-Glo luminescence; max response: stronger effect = lower value. The gist of the method: (§2)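 Luminescence, which tracks viable cell number through reduction of the prosubstrate to a NanoLuc substrate, was read over continuous 37 C culture. Cells (600/well) were premixed with reagent and rested 5 h before 23 nL of compound in DMSO was pinned.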

The nature of test [4]: A CellTox Green Cytotoxicity Assay to monitor cytotoxicity in HEK293 cells - 24 hour (AID 1224875). Note: nearly all actives have a fitted effect of over 45% in size. Note: potency is the fitted concentration of half-maximal effect. A digest of the protocol:
(§3)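 Fluorescence from a DNA-binding dye excluded by viable cells was measured repeatedly in the same HEK293 wells (600 cells/well) during continuous compound exposure at 37 C. Each assay gives one read point: 0, 8, 16, 24, 32 or 40 h.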

Test [5] can be described thus: qHTS RealTime-Glo MT Cell Viability Assay in HepG2 cells - 32 hour (AID 1224877). Note: nearly all actives have a fitted effect of over 55% in size. Note: potency is the fitted concentration of half-maximal effect. The gist of the method: (§4)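 Cell number in HepG2 cultures estimated from NanoLuc luminescence generated by metabolic reduction of a prosubstrate by living cells. The homogeneous, nonlytic format allowed repeated reads at 0, 8, 16, 24, 32 and 40 h of compound exposure.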
Test [6] can be described thus: A CellTox Green Cytotoxicity Assay to monitor cytotoxicity in HepG2 cells - 24 hour (AID 1224878). Note: nearly all actives have a fitted effect of over 45% in size. Note: potency is the fitted concentration of half-maximal effect. A digest of the protocol:
(§5)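 Real-time cytotoxicity: fluorescence of a cell-impermeant cyanine dye binding DNA of dead HepG2 cells, measured repeatedly (0–40 h) during compound exposure at 37 C. Cells seeded 600/well with reagent, dosed after 5 h.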

The nature of test [7]: A CellTox Green Cytotoxicity Assay to monitor cytotoxicity in HepG2 cells - 40 hour (AID 1224879). Note: nearly all actives have a fitted effect of over 40% in size. Note: potency is the fitted concentration of half-maximal effect. The gist of the method: as §5
Test [8] can be described thus: A CellTox Green Cytotoxicity Assay to monitor cytotoxicity in HEK293 cells - 32 hour (AID 1224881). Note: nearly all actives have a fitted effect of over 40% in size. Note: potency is the fitted concentration of half-maximal effect. The gist of the method:
as §3

Test [9] is described as follows: A CellTox Green Cytotoxicity Assay to monitor cytotoxicity in HepG2 cells - 0 hour (AID 1224882). Note: nearly all actives have a fitted effect of over 35% in size. The gist of the method: as §5
Test [10] in a line: A CellTox Green Cytotoxicity Assay to monitor cytotoxicity in HepG2 cells - 32 hour (AID 1224883). Note: nearly all actives have a fitted effect of over 50% in size. Note: potency is the fitted concentration of half-maximal effect. A digest of the protocol: as §5
Test [11] is described as follows: A CellTox Green Cytotoxicity Assay to monitor cytotoxicity in HEK293 cells - 8 hour (AID 1224884). Note: nearly all actives have a fitted effect of over 35% in size. Note: potency is the fitted concentration of half-maximal effect. A digest of the protocol: as §3
Test [12] in a line: qHTS RealTime-Glo MT Cell Viability Assay in HepG2 cells - 16 hour (AID 1224885). Note: nearly all actives have a fitted effect of over 50% in size. Note: potency is the fitted concentration of half-maximal effect. A digest of the protocol:
as §4

A short description of test [13]: qHTS RealTime-Glo MT Cell Viability Assay in HEK293 cells - 24 hour (AID 1224886). Note: nearly all actives have a fitted effect of over 50% in size. Note: potency is the fitted concentration of half-maximal effect. A digest of the protocol:
as §1

A short description of test [14]: qHTS RealTime-Glo MT Cell Viability Assay in HEK293 cells - 8 hour (AID 1224887). Note: nearly all actives have a fitted effect of over 50% in size. Note: potency is the fitted concentration of half-maximal effect. The gist of the method: as §2
Test [15] can be described thus: A CellTox Green Cytotoxicity Assay to monitor cytotoxicity in HEK293 cells - 16 hour (AID 1224888). Note: nearly all actives have a fitted effect of over 35% in size. Note: potency is the fitted concentration of half-maximal effect. A digest of the protocol:
as §3

A short description of test [16]: qHTS RealTime-Glo MT Cell Viability Assay in HEK293 cells - 0 hour (AID 1224880). Note: top concentration of the series differs between compounds; nearly all actives have a fitted effect of over 45% in size. The gist of the method: as §2
Test [17] is described as follows: qHTS RealTime-Glo MT Cell Viability Assay in HepG2 cells - 0 hour (AID 1224889). Note: nearly all actives have a fitted effect of over 50% in size. A digest of the protocol:
as §4

Test [18] is described as follows: qHTS assay to identify small molecule antagonists of the estrogen receptor alpha (ER-alpha) signaling pathway using the BG1 cell line in the presence of 0.1 nM 17-beta-estradiol - cell viability counter screen (AID 1259241). Note: nearly all actives have a fitted effect of over 40% in size. The gist of the method:
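Viability in VM7Luc4E2 cells after 22 hr compound exposure under 0.1 nM 17beta-estradiol stimulation, by CellTiter-Fluor.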

Test [19] is described as follows: A CellTox Green Cytotoxicity Assay to monitor cytotoxicity in HepG2 cells - 16 hour (AID 1224876). Note: nearly all actives have a fitted effect of over 45% in size. Note: potency is the fitted concentration of half-maximal effect. The gist of the method:
as §5

The nature of test [20]: A CellTox Green Cytotoxicity Assay to monitor cytotoxicity in HepG2 cells - 8 hour (AID 1224890). Note: nearly all actives have a fitted effect of over 45% in size. Note: potency is the fitted concentration of half-maximal effect. A digest of the protocol: as §5
% is set by controls: 0 for no effect and ±100 for the full control effect.

Take `CSc1ccc2c(c1)N(CCC1CCCCN1C)c1ccccc1S2` (centres undefined): the Potency in test [1] is 17.3 µM (active); in test [2], 54.7 µM (active) and 23.9 µM (active); in [3] it was 15.4 µM (active); in test [4], 24.4 µM (active); in test [5], 43.5 µM (active) and 26.8 µM (active); in test [6], 38.7 µM (active) and 23.9 µM (active). The Potency is 34.5 µM (active) and 23.9 µM (active) in test [7]; 30.8 µM (active) in test [8]; 34.5 µM (active) and 23.9 µM (active) in test [10]; 34.5 µM (active) in test [11]; 54.7 µM (active) and 23.9 µM (active) in test [12]; 15.4 µM (active) in [13]. Further, the Potency in test [14] is 19.4 µM (active); in test [15] it was 30.8 µM (active). The Potency entry in test [9] was “inactive”.

On to `NCCCC(O)(P(=O)(O)O)P(=O)(O)O`, for which the Potency entry in test [1], in test [2], in [4], in test [5], in test [6] and in test [7] was “inactive” throughout. The Potency result in test [16], in test [8], in [11], in test [12], in test [13] and in test [14] was “inactive” in each case. In addition, the Potency result in test [15], in test [17] and in test [18] was “inactive” in each case. In addition, the max response in [3] is 12.2% (inactive).

Regarding `CCCCCCCOC(=O)c1ccc(O)cc1`, the Potency in test [1] was 24.6 µM (active) and 21.9 µM (active); in [3], 24.6 µM (active) and 19.5 µM (active); in [19], “inactive and 38.9 µM (active)”; in test [6], 24.5 µM (active); in [7], 24.5 µM (active); in test [10], 24.5 µM (active). In addition, the Potency in test [13] was 24.6 µM (active) and 21.9 µM (active); in test [14] it was 21.9 µM (active); in test [20], “inactive and 38.9 µM (active)”. Besides, the Potency result in test [2], in [5], in test [16], in [8], in test [9] and in test [11] was “inactive” throughout. Besides, the Potency result in [12], in test [17] and in test [18] was “inactive” each time.

Turning to `Cc1cccc(N(C)C)c1`, the Potency entry in test [1], in test [2], in test [19], in test [5], in test [6] and in [7] was “inactive” in each case. Moreover, the Potency entry in test [16], in test [8], in test [9], in test [10], in test [11] and in test [12] was “inactive” each time. Moreover, the Potency result in test [13], in [14], in test [15], in test [17] and in [18] was “inactive” each time. The max response in test [3] was 7.91% (inactive).

In the case of `O=C1OC(OC(=O)c2cccnc2Nc2cccc(C(F)(F)F)c2)c2ccccc21` (centres undefined), the Potency result in test [1], in [2], in test [4], in [5], in [6] and in test [7] was “inactive” in each case. The Potency result in [16], in test [9], in test [10], in test [11], in test [12] and in [13] was “inactive” in each case. In addition, the Potency entry in test [14], in test [15], in [17] and in test [20] was “inactive” in each case. In test [3], the max response was -1.07% (inactive).

As for `CCCCN(CCCC)CCC(O)c1cc2c(Cl)cc(Cl)cc2c2cc(C(F)(F)F)ccc12` (centres undefined), the Potency result in [1], in test [2], in [4], in [19], in test [16] and in test [9] was “inactive” each time. Moreover, the Potency result in test [11], in [13], in test [14], in test [15], in [17] and in test [20] was “inactive” each time. Moreover, the max response in test [3] was -17.9% (inactive). For the same molecule, the Potency in test [7] is 23.9 µM (active).

Turning to `CCCCCCCOC(=O)c1ccccc1C(=O)OCCCCCCC`, the Potency entry in test [1], in test [2], in test [19], in [5], in [6] and in test [7] was “inactive” each time. The Potency entry in test [16], in [8], in test [10], in test [11], in test [12] and in test [13] was “inactive” throughout. The Potency result in [14], in [20] and in test [18] was “inactive” each time. The max response in [3] is -16.7% (inactive).
